The list is not random: actives were taken first. Their share in the collection is about 12%.
OTUD3 inh: blocks human OTUD3 ubiquitin-rhodamine cleavage; purified OTUD3, Ub-rhodamine fluorescence, 2 h; inhibition, % at 25 µM; 47,000 compounds, 0.7% hits
Target sequence (Q5T2D3 whole entry, looked up): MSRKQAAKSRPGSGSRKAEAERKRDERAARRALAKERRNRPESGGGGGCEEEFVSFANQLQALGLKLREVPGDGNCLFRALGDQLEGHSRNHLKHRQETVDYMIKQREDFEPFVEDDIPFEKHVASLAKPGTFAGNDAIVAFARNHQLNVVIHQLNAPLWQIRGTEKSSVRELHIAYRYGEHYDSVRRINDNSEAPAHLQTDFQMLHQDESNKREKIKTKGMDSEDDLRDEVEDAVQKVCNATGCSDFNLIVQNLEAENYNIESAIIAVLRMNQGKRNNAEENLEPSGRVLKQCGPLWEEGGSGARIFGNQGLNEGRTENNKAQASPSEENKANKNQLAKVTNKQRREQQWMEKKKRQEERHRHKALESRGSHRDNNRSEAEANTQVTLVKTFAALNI
USP30 inh: inhibitors of human USP30 deubiquitinase; inhibition, % at 25 µM; Q70CQ3; 47,000 compounds, 5.3% hits; purified USP30, Ub-rhodamine cleavage fluorescence; AID 1645860
USP28 inh: inhibitors of human USP28 deubiquitinase; purified USP28, Ub-rhodamine cleavage fluorescence, 30 min; inhibition, % at 25 µM; 47,000 compounds, 3% hits; AID 1645857
USP17 inh: human USP17-like deubiquitinase inhibition. purified USP17, Ub-rhodamine cleavage fluorescence, 3 h. 47,000 compounds, 6.5% hits. inhibition, % at 50 µM. A8MUK1
* hit, by the source's call; nt = no result shown. Cut-off read from the data, not from the text of the source: active = inhibition above about 30%; inactive = the rest.

SMILES	OTUD3 inh	USP30 inh	USP28 inh	USP17 inh
CC(C)n1ncc2c(C(=O)NCCc3cccc(Cl)c3)cc(C3CC3)nc21	-2.5	-60.7	37.3*	nt
Cc1ccc(-c2cc3nccc(C4CCCNC4)n3n2)cc1 (stereo not drawn)	-1.0	12.5	39.6*	1.3
CCCC(=O)Nc1ccc(SCc2nnc(-c3ccccc3)o2)cc1	-2.2	-2.8	66.2*	1.2
CC(C)c1nc2sc3c(NCc4ccco4)ncnc3c2c2c1CCC2	-16.9	-66.9	63.3*	-10.5
Cc1cc(NC(=O)CNc2ccccc2F)no1	-2.5	-34.8	-12.1	-14.9
CCCc1nc2sc3c(NCCC(C)C)ncnc3c2c2c1CCC2	-14.5	-16.0	28.9	-23.1
O=C(CCc1nnc2n(Cc3ccccc3)c(=O)c3ccccc3n12)N1CCN(C(c2ccccc2)c2ccccc2)CC1	0.3	7.0	16.8	24.0
COc1ccc(NC(=O)C2=CC(c3ccccc3OC)=NS(=O)(=O)N2C)cc1OC	-3.1	1.3	-0.1	nt
CNS(=O)(=O)Cc1ccccc1CNC(=O)c1c(-c2ccccc2)noc1C	2.5	-2.4	-0.7	6.4
COc1ccc(NC(=O)COc2ccc3ccc(=O)oc3c2)cc1	0.0	15.3	26.2	56.9*
CCn1c(=O)[nH]c2ccc(Br)cc2c1=O	6.8	15.0	2.9	5.9
CC(C)Cc1nc2sc3c(SCc4ccc(Br)cc4)ncnc3c2c2c1COC(C)(C)C2	0.0	-1.6	-8.1	-0.6
Cc1ccc(-c2c[n+](CC#N)c3n2CCC3)cc1	0.1	-6.4	-1.0	-0.1
Cc1ccccc1NC(=O)Nc1ccccc1OCc1cc(=O)n2cccc(C)c2n1	39.6*	42.8*	27.7	46.7*
Cc1cccc(OC(C)(C)C(=O)N2CCc3nnc(C4CCCN4)n3CC2)c1C (stereo not drawn)	-7.6	-5.8	28.9	-11.2
COc1ccc(Cl)c(NC(=O)C2CC(=O)Nc3cc(C)nn32)c1 (stereo not drawn)	8.5	11.6	7.6	15.0
Cc1c(OCc2ccccc2)noc1C1CCN(C(=O)C(C)C)CC1	0.8	nt	nt	8.0
CCOC(=O)c1ccc(NC(=O)C[n+]2cc(-c3ccc(C)cc3)n3c2CCC3)cc1	8.8	31.9*	20.0	-1.5
CC(C)Nc1nc(-c2ccccc2)nnc1-c1ccccc1	13.5	30.9*	14.1	17.0
CCOc1ccc(CN2C(=O)c3ccccc3C2C(=O)NCc2ccccc2OC)cc1 (stereo not drawn)	14.4	32.6*	14.6	40.0*
CCOc1cccc(CNC(=O)c2cnc(-c3ccccc3)nc2-c2ccncc2)c1	-4.4	-3.7	-20.7	20.7
COc1ccc(NC(=O)CN2CC(C)Sc3ccccc32)cc1 (stereo not drawn)	-1.8	-16.5	3.2	27.5
COC(=O)C1C2CCC(C2)C1C(=O)OCC(=O)c1ccc(C)c(C)c1 (stereo not drawn)	17.5	28.0	14.3	26.9
Nc1c(-c2ccccc2)nc2ccccn12	9.2	19.6	6.3	1.4
COc1ccccc1C(=O)NCC(c1ccsc1)N1CCN(C)CC1 (stereo not drawn)	-2.4	-4.5	-9.4	-0.4
SMILES	OTUD3 inh	USP30 inh	USP28 inh	USP17 inh
COc1ccc(CCNC(=O)c2ccc(Cn3c(=O)c4ccccc4n(Cc4cc(=O)n5ccccc5n4)c3=O)cc2)cc1OC	4.6	50.2*	29.5	66.1*
Cc1ccc(Nc2nc(Nc3ccc(F)cc3)nc(N3CCOCC3)n2)cc1	0.0	-5.6	-4.1	-3.4
O=C(CSc1nnc(Cc2ccccc2)n1C1CCCCC1)Nc1ccccc1Cl	6.1	19.9	13.7	4.4
O=C(CN1CC(c2nc(-c3ncccn3)no2)C1)Nc1ccc(F)c(Cl)c1	0.4	7.5	0.2	-11.8
CCOc1ccccc1CN1CCC[C@@H](Cn2nnc(-c3ccncc3)n2)C1	12.2	31.5*	14.1	11.6
CCCNC(=O)c1nc(-c2cn(-c3ccc(Cl)cc3)nc2C)no1	2.6	0.5	1.5	3.6
CC1=C(CO)C(=O)O[C@@H]([C@@H](C)[C@H]2CC[C@H]3[C@@H]4C[C@H]5O[C@]56[C@@H](O)C=CC(=O)[C@]6(C)[C@H]4CC[C@]23C)C1	4.7	83.0*	44.2*	72.1*
Cc1cnc(-c2nnc(C3CCCCN3C(=O)c3cccc4cccnc34)o2)cn1 (stereo not drawn)	-9.4	-21.0	-17.8	-11.8
CNC(=O)c1cc2c(nc1NCC(C)C)CCN(Cc1cnn(C)c1)CC2	-3.6	-33.9	-10.8	-26.4
COc1cccc(CNc2cc(C(C)C)nc3nc(-c4cccnc4)nn23)c1	8.4	19.8	14.2	35.3*
COc1ccc(-n2c(SCC(=O)c3ccccc3)nnc2-c2cccnc2)cc1	0.1	-41.9	9.2	-0.8
Cc1cc(=O)n(CC(=O)Nc2ccccc2C)c(Nc2ccc(F)cc2)n1	20.1	72.6*	4.3	17.8
CCCCc1nc2sc3c(NCCCO)ncnc3c2c2c1COC(C)(C)C2	-1.2	-0.1	-7.3	46.4*
Cn1nc(C(=O)N2CCN(Cc3ccccc3)CC2)c2c1-c1ccccc1S(=O)(=O)C2	-12.9	-18.2	-7.3	-15.3
COc1ccc(Cn2cnc3c([nH]c4ccc(Br)cc43)c2=O)cc1	-20.0	-12.9	-23.9	61.0*
O=c1c2ccccc2nc(N2CCN(Cc3ccccc3)CC2)n1-c1ccccc1	-2.8	2.8	-12.7	-18.9
Cc1ccc(-c2nc(CNC(=O)C(C)Oc3ccccc3F)cs2)cc1 (stereo not drawn)	19.3	45.9*	8.9	6.7
COc1ccc(CNC(=O)CCc2nnc3n(Cc4ccccc4Cl)c(=O)c4ccccc4n23)cc1	33.2*	39.7*	36.2*	43.2*
O=C(Cc1ccc(Cl)cc1)Nc1nc(-c2ccc(F)cc2)ns1	5.2	0.1	2.2	3.7
CCCCCn1c(=O)[nH]c2cc(C(=O)N3CCN(c4ncccn4)CC3)ccc2c1=O	-1.9	-19.4	-13.3	-4.0
COc1ccc(NC(=O)CSc2ncnc3c2oc2ccccc23)c(OC)c1	12.0	19.6	10.8	32.1*
Cc1cc(Nc2cnccn2)nc(C2CCCN(c3ccncn3)C2)n1 (stereo not drawn)	3.3	7.9	3.6	0.1
Cc1cccc(NC(=O)Cn2c(=O)n(CC(=O)NCCc3ccccc3)c(=O)c3ccccc32)c1C	12.1	48.1*	13.0	21.7
O=C(CSc1ncnc2c1oc1ccccc12)Nc1ccccc1F	-3.9	nt	nt	42.7*
CS(=O)(=O)c1ccc(NC(=O)C2CN(c3nc4c(F)cccc4s3)C2)cc1	11.3	2.4	14.9	55.3*
COc1cccc(C(=O)Nc2cccc(N3CCCC3=O)c2)c1OC	0.0	5.5	-5.9	0.4
Cc1nn(C)c(C)c1CNC(=O)C1CCN(c2nnc3ccc(C(F)(F)F)cn23)CC1	6.1	12.2	37.8*	4.3
COc1ccc2[nH]c3c(NCCc4ccccc4OC)ncnc3c2c1	-1.0	-23.3	-11.0	33.7*
